Assay results: ChEMBL document CHEMBL3988442, “University of Dundee, Small-Polar-MMV Screening Library” (2021)
Out of some 48,000 compounds screened, about 13,000 (27%) showed an effect of 50% or more. This is one part of the list.

System: Wolbachia pipientis
Experiment: Anti-Wolbachia Cell-Based Screen
Assay type: functional
Design: scale not given: in the data most compounds retested in dose-response had high values
Conditions: 5 µM

SMILES | Percent Effect
Cc1cnn(C2CCCN(C(=O)CCCNc3ncccn3)C2)c1 (stereo not drawn) | 0.4653%
O=C(O)C(F)(F)F.c1ccc(CN2CCCn3nnc(Cn4cccc4)c3C2)nc1 | -7.39%
CCc1ccc(CN2CCC3(CC2)C(=O)N(C)CCN3CC2CC2)cc1.O=C(O)C(F)(F)F | -26.46%
O=C(CN1CCCC(c2ccn[nH]2)C1)Nc1nc2c(s1)CCC2 (stereo not drawn) | -12.59%
COc1ccc(-n2ccc(C(=O)N(C)C(C)C3(C)CC3)n2)cc1 (stereo not drawn) | 114.7%
Cc1csc(C(Cc2ccsc2)NC(=O)CN(C)Cc2ccccn2)n1.Cl (stereo not drawn) | 143%
CCCNC(=O)C1CCCN(Cc2ccc(-n3cncn3)c(C)c2)C1 (stereo not drawn) | 5.039%
c1nc2n(n1)CC(NCc1csc(-c3ccsc3)n1)CC2 (stereo not drawn) | -11.03%
COc1ccccc1C(=O)NCC(c1cccn1C)N1CCOCC1 (stereo not drawn) | 102.1%
CN(C)C(=O)[C@H]1C[C@@H]2CCN(C3CCOCC3)C[C@@H]2O1.O=C(O)C(F)(F)F | 90.19%
CCC(OC)C(=O)NCC1CCN(c2cnn(C)c(=O)c2)CC1 (stereo not drawn) | -16.23%
NC(=O)CC1CCCCN1C(=O)c1cccc(C(F)(F)F)c1 (stereo not drawn) | 118.1%
COc1ccc2cc(-c3n[nH]cc3CN3CCSCC3)ccc2c1 | -6.074%
CCOC(=O)[C@@H]1[C@@H](OC)C(=O)N(C)C12CCN(C(=O)C(CC)CC)CC2 | 108.6%
Cn1c(C(=O)NC(Cc2ccsc2)c2cccnc2)cc(=O)n(C)c1=O (stereo not drawn) | 166.4%
O=C([C@@H]1COC[C@H]2CN(CC3CCCC3)C[C@H]21)N1CCOCC1 | -6.22%
CNS(=O)(=O)c1cccc(CNc2ccc(C(F)(F)F)nn2)c1 | 12.46%
COc1cc(Br)c(CNC2CCCNC2=O)cc1OC.Cl (stereo not drawn) | -7.392%
COc1cccc(OCC2CCCN(C(=O)c3cnn(C)c3)C2)c1 (stereo not drawn) | -49.1%
CCOCC1CN(C(=O)c2cc(C)oc2C)Cc2c1cnn2C.O=C(O)C(F)(F)F (stereo not drawn) | 4.422%

SMILES | Percent Effect
CCOC(=O)[C@H]1[C@@H](O)C(=O)N(C)C12CCN(C(=O)OCC)CC2 | 113.4%
O=C(Cc1ccc2c(c1)OCO2)N1CCCN(c2ccccc2)CC1 | 5.064%
CC(C)N1CCC(CC(=O)NC(C(=O)O)c2cccc(F)c2)CC1 (stereo not drawn) | -7.789%
Cc1cc(CSc2nc(=O)ccn2C(C)C)no1 | -4.933%
CNC(=O)c1cc2c(s1)CCN(C(=O)CCC1CCCN(C)C1)C2 (stereo not drawn) | -26.69%
Cc1ccccc1CNC(=O)c1ccccc1-n1cnc(CN)c1 | 128.9%
O=C(NC1(c2cccc(F)c2)CCOCC1)c1ccccn1 | 10.14%
Cc1cnc(CNC(=O)N(Cc2ccccc2)CC(C)(C)O)s1 | -9.272%
O=C1NCC2(CCCN(C(=O)c3ccc4c(c3)OCCO4)CC2)O1 (stereo not drawn) | 12.75%
CC1CCN(c2nc3c(cnn3-c3ccccc3)c(=O)[nH]2)CC1 | 0.2654%
CCc1nccn1C1CCCN(C(=O)CCc2nccs2)C1 (stereo not drawn) | 3.707%
Cn1c(-c2ccc(F)cc2)cn2cc(C(=O)N3CC[C@@H](O)C3)nc2c1=O | 4.586%
CCOC(=O)[C@H]1[C@@H](O)C(=O)N(C)C12CCN(C(=O)OC)CC2 | 97.39%
Cc1nnc2n1CCN(CCS(=O)(=O)c1ccccc1)C2 | 0.264%
Cc1cc(C(=O)N[C@H]2CC[C@@]3(CCC(=O)N3CC3CC3)CC2)no1 | -41.45%
COC[C@@]12CCC[C@@H]1CN(C(=O)COC1CCCC1)C2 | 116%
COc1cccc([C@@]2(O)CC[C@@H]3CN(C(=O)c4cn(C)nc4C)C[C@@H]32)c1 | 91.14%
CC(NC(=O)NC1CCN(Cc2ccncc2)CC1)c1ccc(F)cc1 (stereo not drawn) | 24.84%
Cc1nnc(C(C)N2CCN(Cc3noc(C(C)(C)C)n3)CC2)o1 (stereo not drawn) | 6.078%
CC(C)[C@@H]1CN(Cc2ccccc2C#N)C[C@H]1N(C)C | 11.57%

SMILES | Percent Effect
CN(C)c1ncc2c(n1)CCCC2NC(=O)c1ccsc1 (stereo not drawn) | -6.116%
CCNc1nc2c(s1)C(=O)CN(C(=O)NCCc1ccccc1)C2 | -10.47%
CC(C)Nc1nc2c(cc1C(=O)NCC1CC1)CCN(S(C)(=O)=O)CC2.O=C(O)C(F)(F)F | 8.623%
O=C(NCCCn1cncn1)c1ccc(-c2ccccc2)[nH]c1=O | -1.732%
CCCC(=O)N1CCC(C(=O)NCCN2CCC(C)CC2)CC1 | 2.916%
Cc1cnn(CC2CCCCN2CC(=O)Nc2c(C)n[nH]c2C)c1 (stereo not drawn) | 8.734%
CN(C)c1ccc(CCCNC(=O)Nc2ccc(C#N)cc2)cc1 | 14.16%
CC(C)CC(=O)N1CC[C@@H]2[C@H](CC1)N(Cc1cccnc1)CCS2(=O)=O.O=C(O)C(F)(F)F.O=C(O)C(F)(F)F | 108.2%
Cn1nccc1C(=O)N1CCC(n2cc(-c3ccsc3)nn2)CC1 | -17.39%
O=C(NCc1nnc2n1CCC2)N(Cc1ccco1)C1CC1 | 0.3443%
NC(=O)C1CCN(C(=O)CCCc2ccc(Cl)c(Cl)c2)CC1 | -6.164%
CCCC1(NC(=O)C(c2ccccc2C)N(C)C)CC1 (stereo not drawn) | 5.158%
O=C(CC(F)(F)F)N1CCC2(CCCN(c3nncs3)C2)C1 (stereo not drawn) | -11.31%
COc1ccc(C[C@H]2CN(c3cc(OC)ncn3)CC[C@H]2OC)cc1.O=C(O)C(F)(F)F | -1.133%
CCOC(=O)N1CCC(C(=O)c2cc(F)ccc2F)CC1 | -8.485%
CCO[C@@H]1CC[C@H]2[C@H]1OCCN2C(=O)CC1=CCCCC1 | 124.5%
O=C(Cc1ccco1)N1C[C@H]2CCC[C@@]2(COCC2CC2)C1 | 4.43%
CCOCC1COCCC12CCN(C(=O)CS(C)(=O)=O)CC2 (stereo not drawn) | -11.35%
